The nature of experiment [1]: Her2 expression decrease, cell viability multiplex – SKBR3 breast tumor cells, AlphaScreen, ATP viability, primary screen (AID 461;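 active = Her2 level under about 52% in both replicate screens, with viability over 70% of control, limit read from the data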;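 as to Her2 level: lower value means less Her2 protein in the cells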;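 as to viability: percent of carrier control wells set as 100% viability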). Particulars: SKBR3 Her2 protein level, 18-24 h, measured here: SKBR3 viability, ATP luminescence, at 10 µM. (In general: Alpha assays give light when donor and acceptor beads are brought close together.)
In experiment [2] the target is Receptor tyrosine-protein kinase erbB-2 (Homo sapiens) (UniProt P04626). The experiment is described as above. As to conditions: 18-24 h, at 10 µM, stronger effect = lower value.
The nature of experiment [3]: reduced viability of SK-BR-3 breast cancer cells – cell-based, 24 h, human, pilot screen (AID 572;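 active = viability at or below 10% of carrier control in both of two separate runs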;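 also: compound exposure lasted between 18 and 24 h rather than exactly 24 h; 100% = carrier-treated control wells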). As to conditions: SK-BR-3 viability, CellTiter-Glo luminescence, at 10 µM, stronger effect = lower value.
The nature of experiment [4]: HUVEC growth inhibition – cell-based, human, primary screen (AID 575;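 active = viability at or below 30% in both replicate assays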;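 also: 100% = median of untreated cell wells with 0.1% DMSO on each plate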). Particulars: HUVEC proliferation, CellTiter-Glo luminescence, 72 h; at 10 µM; stronger effect = lower value.
A short description of experiment [5]: H69AR cell proliferation blockers – human, duplicate replicates, primary screen (AID 580;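 active = viability at or under a set limit in both replicates, limit being median viability minus 3 SD, cut at about 48% in these data, passing the limit was not always enough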;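 also: 100% = mean luminescence of untreated wells and 0% = no signal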). As to conditions: H69AR lung tumor cells viability, ATP luminescence, 72 h; at 10 µM; stronger effect = lower value.
Experiment [6] is described as follows: MRP1 drug-resistance reversers in H69AR cells – cell-based, doxorubicin co-treatment, pilot screen (AID 601;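 active = viability loss from added drug above about 55%, and viability with drug at most 40%, in both replicates, limit read from the data, passing the limit was not always enough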). Particulars: CellTiter-Glo, 72 h, at 10 µM; for differential viability (reversal): stronger effect = higher value. In general terms: Cellular ATP, detected with luciferase, serves as a proxy for viable cell number.
A short description of experiment [7]: yeast transport mutant growth inhibition pilot in 384-well plates, post-Golgi transport modulator project (AID 636; in the data active = inhibition above about 31%). Particulars: absorbance 615 nm, about 18 h, stronger effect = higher value.
The nature of experiment [8]: growth suppression of yeast trafficking mutant, preliminary HTS, modulators of trafficking downstream of Golgi apparatus project, 1536-format plate, OD 615 nm (AID 637; in the data active = inhibition above about 30%). As to conditions: yeast transport mutant growth, absorbance 615 nm, 18 h; stronger effect = higher value.
Experiment [9] is described as follows: S. cerevisiae growth inhibition in permissive medium (OD615), pilot counter-assay for S. cerevisiae lifespan shortening project, permissive growth control (AID 705;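 active = growth inhibition above 25% in both replicates, a cutoff set 3 SD above the mean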). As to conditions: OD615, 24 h, at 10 µM, stronger effect = higher value.
The nature of experiment [10]: S. cerevisiae growth inhibition in restrictive medium, OD615, pilot screen, restrictive growth control, yeast lifespan reduction project (AID 706;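 active = growth inhibition above a set limit, 3 SD over mean compound inhibition, in both replicates, cut at about 43% in these data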;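 also: modified DeaD lifespan yeast strain shifted to restrictive glucose medium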). As to conditions: OD615, 48 h, at 10 µM, stronger effect = higher value.
Experiment [11] is described as follows: doxorubicin toxicity protection in MRP-1 cells – H69AR cells, CellTiter-Glo, duplicate, MRP-1 activator project, pilot screen (AID 807).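 Also: compound pretreatment 18-22 h then 72 h combined with doxorubicin; 0% = doxorubicin alone and 100% = vehicle without doxorubicin.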 Particulars: H69AR viability with doxorubicin, CellTiter-Glo luminescence; at 10 µM; stronger effect = higher value.
A short description of experiment [12]: viability of HCT116 without oncogenic beta-catenin – human colon tumor cells, pilot screen (AID 823;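 active = cell viability at or below a set limit in both duplicate runs, the limit being the all-compound median minus 4 SD, cut at about 23% in these data, passing the limit was not always enough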;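 also: 0% = wells killed by 20 µM Hyamine and 100% = untreated DMSO cell wells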). As to conditions: HCT116 beta-catenin knockout viability, CellTiter-Glo, 60 h; at 10 µM; stronger effect = lower value.
A short description of experiment [13]: RAM pathway blockade in budding yeast – dse1pr::URA3 reporter, 5-FOA selection, pilot screen (AID 869;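 active = inhibition over a set limit, the all-compound mean plus 3 SD, in both replicate runs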;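 also: 0% = DMSO wells with no growth and 100% = 10 µM 1-NA-PP1 with full growth; RAM network block rescues cells from 5-FOA so hits raise OD615 growth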). As to conditions: S. cerevisiae dse1pr::URA3 5-FOA growth, OD615, 2 d; at 10 µM; stronger effect = higher value; strain carries analog-sensitive mutant Cbk1 kinase.
Experiment [14] is described as follows: RAM signaling pathway blockade in yeast – S. cerevisiae, Pdr1DBD-CYC8 efflux-inhibited sensitized strain, primary screen (AID 1298;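 active = RAM network inhibition above 8.4% in each of two replicates, 3 SD over the compound average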;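 also: 0% = DMSO untreated cells without growth and 100% = 10 µM 1-NA-PP1 full growth; higher means more yeast growth rescued from 5-FOA killing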). Particulars: S. cerevisiae cbk1-as DSE1-URA3 strain, 5-FOA growth OD615, 2 d; at 50 µM; stronger effect = higher value.
The nature of experiment [15]: viability of PTEN-null HCT116 cells – cell-based, HCT116 clonal line, CellTiter-Glo, pilot screen (AID 824;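 active = viability at or below 27.92% in each of two runs, the all-compound median minus 4 SD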;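 also: 0% = 20 µM Hyamine control and 100% = vehicle cell control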). As to conditions: HCT116 PTEN-deleted viability, 60 h, at 10 µM, stronger effect = lower value.
[16] abbreviates: H69AR cells + 2 uM doxorubicin, measured here: viability with 2 uM doxorubicin, stronger effect = lower value.
Setting [17] is: H69AR cells, compound alone cytotoxicity.

Structures are written as SMILES. Inconclusive results are not listed. Active and inactive are the calls of the source.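 The calls were made as follows, unless noted: active = viability increase at or above a cutoff of the median across tested compounds plus 3 SD (cut at about 8.5% in these data, passing the limit was not always enough); inconclusive = some gains above the cutoff, reason not given; inactive = the rest.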

Sequence of Receptor tyrosine-protein kinase erbB-2 (Homo sapiens) (P04626 whole entry, looked up): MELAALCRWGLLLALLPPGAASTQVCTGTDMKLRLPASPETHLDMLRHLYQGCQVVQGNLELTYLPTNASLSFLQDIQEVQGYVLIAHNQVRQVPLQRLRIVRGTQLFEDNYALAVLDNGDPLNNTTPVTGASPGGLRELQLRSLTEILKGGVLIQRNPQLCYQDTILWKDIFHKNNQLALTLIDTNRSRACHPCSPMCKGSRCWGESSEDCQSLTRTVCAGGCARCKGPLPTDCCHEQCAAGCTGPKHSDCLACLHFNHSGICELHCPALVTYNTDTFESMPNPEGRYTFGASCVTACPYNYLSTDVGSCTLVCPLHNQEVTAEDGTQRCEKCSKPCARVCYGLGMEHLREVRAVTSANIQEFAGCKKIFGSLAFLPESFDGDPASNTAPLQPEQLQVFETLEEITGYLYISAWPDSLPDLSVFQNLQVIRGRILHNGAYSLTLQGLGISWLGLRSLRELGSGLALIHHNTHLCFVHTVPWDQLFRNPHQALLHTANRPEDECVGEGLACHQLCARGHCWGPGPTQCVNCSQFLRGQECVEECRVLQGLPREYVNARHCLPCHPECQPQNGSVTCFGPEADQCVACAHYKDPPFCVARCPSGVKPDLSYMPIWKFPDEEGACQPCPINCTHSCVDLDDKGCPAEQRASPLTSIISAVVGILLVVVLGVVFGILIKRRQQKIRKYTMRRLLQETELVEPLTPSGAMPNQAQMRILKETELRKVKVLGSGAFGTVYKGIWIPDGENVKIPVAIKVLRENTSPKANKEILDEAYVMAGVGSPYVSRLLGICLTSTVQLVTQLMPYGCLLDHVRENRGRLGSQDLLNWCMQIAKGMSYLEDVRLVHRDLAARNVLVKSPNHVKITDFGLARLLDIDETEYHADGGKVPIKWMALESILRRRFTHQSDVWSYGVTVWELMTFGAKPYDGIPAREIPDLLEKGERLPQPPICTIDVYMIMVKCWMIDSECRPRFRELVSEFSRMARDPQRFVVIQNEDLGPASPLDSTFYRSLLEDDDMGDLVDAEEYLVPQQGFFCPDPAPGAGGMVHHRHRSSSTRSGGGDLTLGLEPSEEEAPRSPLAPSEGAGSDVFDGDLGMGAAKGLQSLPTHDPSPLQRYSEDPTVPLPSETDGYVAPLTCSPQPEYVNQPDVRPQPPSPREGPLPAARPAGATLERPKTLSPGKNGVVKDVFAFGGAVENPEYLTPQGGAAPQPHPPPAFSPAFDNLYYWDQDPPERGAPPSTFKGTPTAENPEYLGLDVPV

By viability is commonly meant a read-out of living cells in per cent, often relative to untreated cells. For orientation: inhibition means the change of the read-out against control, counted positive when it falls. Regarding `Cc1ccc(S(=O)(=O)C(C#N)c2nc3ccccc3nc2N2CCCCC2)cc1` (stereo not drawn), the viability was 124% in experiment [1]; 124% (inactive) in [3]; 71.6% (inactive) in [4]; 92% (inactive) in experiment [5]; 94.7% in experiment [6] (setting [16]); 92% in experiment [6] (setting [17]). The viability in [12] is 93.8% (inactive). The Her2 level in [2] was 99.5% (inactive). Also, in experiment [6] (H69AR cells + 2 uM doxorubicin), the differential viability (reversal) was -2.64% (inactive). Further, the inhibition is -6.13% (inactive) in [7], 3.65% (inactive) in experiment [8] and 2.7% (inactive) in [13]. The growth inhibition in experiment [9] was -26.9% (inactive); in [10], 6.8% (inactive). In addition, the viability increase in experiment [11] was -3.74% (inactive). Further, the RAM network inhibition in [14] was 5.83% (inactive).
In the case of `Nn1c(Cc2ccccc2F)nnc1SCC(=O)N1CC(=O)Nc2ccccc21`, the viability in experiment [1] was 112%; in experiment [3] it was 112% (inactive); in experiment [4] it was 109% (inactive); in experiment [5] it was 84.1% (inactive); in [6] (setting [16]), 86.1%; in [6] (setting [17]), 84.1%. Besides, in experiment [12], the viability is 114% (inactive). Also, the Her2 level in experiment [2] was 94.5% (inactive). Further, in [6] (H69AR cells + 2 uM doxorubicin), the differential viability (reversal) is -1.98% (inactive). Also, the inhibition in [7] is -2.86% (inactive); in [8], -10.7% (inactive); in experiment [13] it was 2.1% (inactive). Besides, the growth inhibition was -11.9% (inactive) in experiment [9] and -7.2% (inactive) in [10]. Also, the viability increase in experiment [11] was -2.14% (inactive). In [14], the RAM network inhibition is 3.29% (inactive).
Take `CSc1cccc(NC(=O)C2CCN(S(=O)(=O)c3ccc(F)cc3)CC2)c1`: the viability in experiment [1] was 77.5%; in experiment [3], 77.5% (inactive); in experiment [4], 93.7% (inactive); in experiment [5], 84.4% (inactive); in experiment [6] (setting [16]), 85.3%; in [6] (setting [17]), 84.4%. The viability is 64.3% (inactive) in [12] and 62% (inactive) in [15]. For the same molecule, the Her2 level in [2] was 70.5% (inactive). For the same molecule, in [6] (H69AR cells + 2 uM doxorubicin), the differential viability (reversal) is -0.92% (inactive). Further, the figures for the inhibition in experiment [7], in experiment [8] and in [13] were -7.57% (inactive), -6.23% (inactive) and 1.71% (inactive), respectively. Further, the growth inhibition in [9] is -1.68% (inactive); in experiment [10], -13.7% (inactive). Also, in [11], the viability increase was -4.63% (inactive). The RAM network inhibition in experiment [14] is 7.8% (inactive).
As for `COc1ccccc1C(=O)NCCc1nc2ccccc2n1C`, the viability in experiment [1] was 118%; in experiment [3], 118% (inactive); in experiment [4], 119% (inactive); in [5], 101% (inactive); in experiment [6] (setting [16]), 95%; in [6] (setting [17]) it was 101%. Further, in [12], the viability was 105% (inactive). Also, in [2], the Her2 level is 83% (inactive). The differential viability (reversal) in experiment [6] (H69AR cells + 2 uM doxorubicin) was 5.79% (inactive). Further, the inhibition in experiment [7] is -6.76% (inactive); in [8] it was -3.67% (inactive); in experiment [13], 2.54% (inactive). The growth inhibition in experiment [9] was -20.8% (inactive); in [10], 0.505% (inactive). For the same molecule, the viability increase in [11] is 0.02% (inactive). Further, the RAM network inhibition in experiment [14] was 5.39% (inactive).
Regarding `COc1ccc(C2CC(c3cccc(C)c3)n3ncnc3N2)cc1` (stereo not drawn), the viability in experiment [1] was 87.5%; in [3] it was 87.5% (inactive); in [4], 88.8% (inactive); in experiment [5], 91.4% (inactive); in experiment [6] (setting [16]), 97.2%; in [6] (setting [17]) it was 91.4%. Also, the results for the viability in experiment [12] and in experiment [15] were 100% (inactive) and 86.1% (inactive), respectively. Also, in experiment [2], the Her2 level was 89% (inactive). In [6] (H69AR cells + 2 uM doxorubicin), the differential viability (reversal) is -5.74% (inactive). Also, the inhibition in [7] is 5.6% (inactive); in [8] it was -9.02% (inactive); in experiment [13], 0.22% (inactive). In addition, the growth inhibition in experiment [9] was 1.04% (inactive); in [10], 5.56% (inactive). Besides, the viability increase in experiment [11] is -1.57% (inactive). For the same molecule, in experiment [14], the RAM network inhibition was -0.53% (inactive).
On to `CNC(=O)C1C2C=CC3(O2)C1C(=O)N(C1CC1)C3C(=O)NCc1ccc(OC)cc1` (stereo not drawn), for which the viability in [1] was 99.5%; in experiment [3], 99.5% (inactive); in experiment [4], 91.9% (inactive); in [5], 91.5% (inactive); in [6] (setting [16]) it was 92%; in experiment [6] (setting [17]) it was 91.5%. Moreover, the viability in experiment [12] is 96.3% (inactive). In [2], the Her2 level is 84% (inactive). The differential viability (reversal) in experiment [6] (H69AR cells + 2 uM doxorubicin) is -0.53% (inactive). The results for the inhibition in experiment [7], in [8] and in [13] were -8.49% (inactive), -0.16% (inactive) and 0.115% (inactive), respectively. Also, the growth inhibition is -12.6% (inactive) in experiment [9] and 1.86% (inactive) in experiment [10]. Further, the viability increase in experiment [11] was -1.49% (inactive). Further, in [14], the RAM network inhibition is 1.1% (inactive).
Consider `O=C(Nc1nncs1)c1ccccc1NS(=O)(=O)c1cccs1`, for which the viability in [1] was 99%; in experiment [3] it was 99% (inactive); in experiment [4], 95.3% (inactive); in [5], 90.2% (inactive); in experiment [6] (setting [16]), 93.8%; in experiment [6] (setting [17]), 90.2%. Moreover, the viability in experiment [12] is 102% (inactive). For the same molecule, the Her2 level in [2] is 110% (inactive). Moreover, in experiment [6] (H69AR cells + 2 uM doxorubicin), the differential viability (reversal) was -3.62% (inactive). Besides, the inhibition in [7] was -4.86% (inactive); in experiment [8] it was -11.2% (inactive); in experiment [13], 2.67% (inactive). Also, the growth inhibition in experiment [9] was -20.1% (inactive); in experiment [10], -10.1% (inactive). For the same molecule, the viability increase in [11] is -1.16% (inactive). Moreover, in [14], the RAM network inhibition was 4.37% (inactive).
`Cc1ccc(-c2noc(COc3ccccc3C)n2)cc1`: the viability in [1] is 72.5%; in [3], 72.5% (inactive); in experiment [4], 102% (inactive); in experiment [5] it was 96.9% (inactive); in [6] (setting [16]), 86.3%; in experiment [6] (setting [17]), 96.9%. Further, the viability in experiment [12] was 93% (inactive); in experiment [15] it was 103% (inactive). The Her2 level in [2] was 92% (inactive). For the same molecule, the differential viability (reversal) in experiment [6] (H69AR cells + 2 uM doxorubicin) was 10.6% (inactive). For the same molecule, the inhibition in experiment [7] is -1.2% (inactive); in experiment [8] it was 1.61% (inactive); in experiment [13] it was 0.065% (inactive). Further, the growth inhibition in [9] was -13.7% (inactive); in [10], -16.5% (inactive). Also, the viability increase in [11] was 3.84% (inactive). Moreover, the RAM network inhibition in [14] is 0% (inactive).
For `CCOC(=O)Cn1nc(-c2ccc(Cl)cc2)cc1N`, the viability in experiment [1] is 78%; in experiment [3], 78% (inactive); in experiment [4] it was 91.8% (inactive); in experiment [5], 101% (inactive); in experiment [6] (setting [16]), 83.1%; in experiment [6] (setting [17]), 101%. The viability in [12] was 102% (inactive). In experiment [2], the Her2 level is 116% (inactive). Besides, the differential viability (reversal) in experiment [6] (H69AR cells + 2 uM doxorubicin) is 18% (inactive). In addition, the inhibition was -7.95% (inactive) in experiment [7], -0.48% (inactive) in [8] and 1.88% (inactive) in [13]. Besides, the results for the growth inhibition in experiment [9] and in experiment [10] were -8.98% (inactive) and 2.33% (inactive), respectively. Besides, the viability increase in [11] was 0.37% (inactive). Also, the RAM network inhibition in [14] was 5.56% (inactive).
`CCSc1oc(-c2ccco2)nc1S(=O)(=O)c1ccccc1`: the viability in [1] was 95%; in [3], 95% (inactive); in experiment [4], 93.3% (inactive); in experiment [5], 89.3% (inactive); in [6] (setting [16]) it was 87.2%; in experiment [6] (setting [17]), 89.3%. Besides, in experiment [12], the viability is 92.7% (inactive). Besides, the Her2 level in experiment [2] is 93.5% (inactive). In addition, the differential viability (reversal) in experiment [6] (H69AR cells + 2 uM doxorubicin) was 2.04% (inactive). The inhibition in experiment [7] was -5.95% (inactive); in [8], -8.33% (inactive); in [13], 1.75% (inactive). For the same molecule, the growth inhibition in experiment [9] was -16.4% (inactive); in [10], 11.4% (inactive). For the same molecule, the viability increase in [11] was -2.68% (inactive). In [14], the RAM network inhibition is 1.2% (inactive).
